This note sets out measurements from the supplement of paper PMC9262897, “Low-cost anti-mycobacterial drug discovery using engineered E. coli” (Nature Communications, 2022).

Counter-ions that a name gives are not always drawn. ± gives the standard deviation of the averaged measurements.

The first assay deals with E. coli TESEC Mtb DapB. Put plainly: growth (OD600 after 10 h); higher = more growth (less inhibition). The conditions noted are these: arabinose induction (level): High; compound 0.1 mM; raw OD600 reference: median of DMSO wells […], cell-free background 0.041. The protocol: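 TESEC E. coli strains in which the native enzyme is deleted and replaced by arabinose-inducible Mtb Asd, DapB, CysH or TrpD, each grown in its selective medium. Strains were screened against the Prestwick library at 0.1 mM and 1% DMSO in 384-well format at low and high arabinose induction. Growth is read as OD600 after 10 h in triplicate.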
The molecule `CC[C@H]1OC(=O)[C@H](C)[C@@H](O[C@H]2C[C@@](C)(OC)[C@@H](O)[C@H](C)O2)[C@H](C)[C@@H](O[C@@H]2O[C@H](C)C[C@H](N(C)C)[C@H]2O)[C@](C)(O)C[C@@H](C)CN(C)[C@H](C)[C@@H](O)[C@]1(C)O` [Azithromycin] registered a growth of 0.1 ± 0.088.

As for `C=C[C@H]1CN2CC[C@H]1C[C@@H]2[C@@H](O)c1ccnc2ccc(OC)cc12` [Quinidine hydrochloride monohydrate], the growth stood at 0.198 ± 0.0064.

`Nc1ccc(S(=O)(=O)Nc2ccnn2-c2ccccc2)cc1` [Sulfaphenazole]: the growth worked out at 0.163 ± 0.016.

The molecule `COc1cc([C@@H]2c3cc4c(cc3[C@@H](O[C@@H]3O[C@@H]5CO[C@@H](C)O[C@H]5[C@H](O)[C@H]3O)[C@H]3COC(=O)[C@H]23)OCO4)cc(OC)c1O` [Etoposide] yielded a growth of 0.113 ± 0.0098.

Take `O=C(CCCCCCC(=O)Nc1ccccc1)NO` [Vorinostat]: the growth was 0.174 ± 0.0062.

On to `CN1CCCCC1CCN1c2ccccc2Sc2ccc([S+](C)[O-])cc21` (stereo not given) [Mesoridazine besylate], for which the growth was determined as 0.191 ± 0.007.

Molecule `CCS(=O)(=O)CCn1c([N+](=O)[O-])cnc1C` [Tinidazole] showed a growth of 0.204 ± 0.0081.

`O=C(c1ccc(F)cc1)C1CCN(CCn2c(=O)[nH]c3ccccc3c2=O)CC1` [Ketanserin tartrate hydrate] came in with a growth of 0.203 ± 0.02.

In turn, `CC(C)C(=O)Nc1ccc([N+](=O)[O-])c(C(F)(F)F)c1` [Flutamide] returned a growth of 0.177 ± 0.013.

`Oc1c(Cl)cc(Cl)c2cccnc12` [Chloroxine]: the growth is 0.0813 ± 0.015.

Molecule `C#C[C@]1(O)CC[C@H]2[C@@H]3CCc4cc(OC)ccc4[C@H]3CC[C@@]21C` [Ethynylestradiol 3-methyl ether] gave a growth of 0.204 ± 0.031.

Regarding `C[C@H](Cc1cc2c(c(C(N)=O)c1)N(CCCO)CC2)NCCOc1ccccc1OCC(F)(F)F` [Silodosin], the growth worked out at 0.201 ± 0.02.

Take `O=c1oc2ccccc2c(O)c1Cc1c(O)c2ccccc2oc1=O` [Dicumarol]: the growth is 0.18 ± 0.014.

As for `Nc1nc(F)nc2c1ncn2[C@@H]1O[C@H](CO)[C@@H](O)[C@@H]1O` [Fludarabine], the growth was 0.168 ± 0.014.

With `COc1ccc2cc([C@@H](C)C(=O)O)ccc2c1` [(R) -Naproxen sodium salt], the growth came out at 0.196 ± 0.014.

In the case of `CC(Cc1cccc(C(F)(F)F)c1)NCCOC(=O)c1ccccc1` (stereo not given) [Benfluorex], the growth stood at 0.149 ± 0.0064.

For `Nc1nc(O)c2ncn(CCC(CO)CO)c2n1` [Penciclovir], the growth is 0.226 ± 0.013.

Turning to `CN1C(=O)CC(c2ccccc2)C1=O` (stereo not given) [Phensuximide], the growth worked out at 0.174 ± 0.0062.

With `C(=C\c1ccccc1)/CN1CCN(C(c2ccccc2)c2ccccc2)CC1` [Cinnarizine], the growth was 0.205 ± 0.011.

`COc1cc(OC)c(C(=O)CCCN2CCCC2)c(OC)c1` [Buflomedil hydrochloride]: the growth worked out at 0.166 ± 0.041.

Staying with this assay, now noted: arabinose induction (level): Low; compound 0.1 mM; raw OD600 reference: median of DMSO wells 0.227, cell-free background 0.041.
As to `CC[C@H]1OC(=O)[C@H](C)[C@@H](O[C@H]2C[C@@](C)(OC)[C@@H](O)[C@H](C)O2)[C@H](C)[C@@H](O[C@@H]2O[C@H](C)C[C@H](N(C)C)[C@H]2O)[C@](C)(O)C[C@@H](C)CN(C)[C@H](C)[C@@H](O)[C@]1(C)O` [Azithromycin], the growth is 0.0998 ± 0.09.

Take `C=C[C@H]1CN2CC[C@H]1C[C@@H]2[C@@H](O)c1ccnc2ccc(OC)cc12` [Quinidine hydrochloride monohydrate]: the growth is 0.229 ± 0.034.

In turn, `Nc1ccc(S(=O)(=O)Nc2ccnn2-c2ccccc2)cc1` [Sulfaphenazole] gave a growth of 0.174 ± 0.03.

`COc1cc([C@@H]2c3cc4c(cc3[C@@H](O[C@@H]3O[C@@H]5CO[C@@H](C)O[C@H]5[C@H](O)[C@H]3O)[C@H]3COC(=O)[C@H]23)OCO4)cc(OC)c1O` [Etoposide] gave a growth of 0.0846 ± 0.011.

For the molecule `O=C(CCCCCCC(=O)Nc1ccccc1)NO` [Vorinostat], the growth was 0.204 ± 0.0056.

Turning to `CN1CCCCC1CCN1c2ccccc2Sc2ccc([S+](C)[O-])cc21` (stereo not given) [Mesoridazine besylate], the growth was 0.202 ± 0.027.

As to `CCS(=O)(=O)CCn1c([N+](=O)[O-])cnc1C` [Tinidazole], the growth came out at 0.212 ± 0.027.

`O=C(c1ccc(F)cc1)C1CCN(CCn2c(=O)[nH]c3ccccc3c2=O)CC1` [Ketanserin tartrate hydrate] had a growth of 0.251 ± 0.056.

Consider `CC(C)C(=O)Nc1ccc([N+](=O)[O-])c(C(F)(F)F)c1` [Flutamide], for which the growth is 0.218 ± 0.039.

`Oc1c(Cl)cc(Cl)c2cccnc12` [Chloroxine] displayed a growth of 0.117 ± 0.069.

For `C#C[C@]1(O)CC[C@H]2[C@@H]3CCc4cc(OC)ccc4[C@H]3CC[C@@]21C` [Ethynylestradiol 3-methyl ether], the growth is 0.226 ± 0.025.

On to `C[C@H](Cc1cc2c(c(C(N)=O)c1)N(CCCO)CC2)NCCOc1ccccc1OCC(F)(F)F` [Silodosin], for which the growth was 0.206 ± 0.033.

Regarding `O=c1oc2ccccc2c(O)c1Cc1c(O)c2ccccc2oc1=O` [Dicumarol], the growth was determined as 0.199 ± 0.046.

As to `Nc1nc(F)nc2c1ncn2[C@@H]1O[C@H](CO)[C@@H](O)[C@@H]1O` [Fludarabine], the growth worked out at 0.194 ± 0.028.

In the case of `COc1ccc2cc([C@@H](C)C(=O)O)ccc2c1` [(R) -Naproxen sodium salt], the growth amounted to 0.216 ± 0.052.

Molecule `CC(Cc1cccc(C(F)(F)F)c1)NCCOC(=O)c1ccccc1` (stereo not given) [Benfluorex] displayed a growth of 0.1621 ± 0.00032.

As to `Nc1nc(O)c2ncn(CCC(CO)CO)c2n1` [Penciclovir], the growth worked out at 0.244 ± 0.02.

On to `CN1C(=O)CC(c2ccccc2)C1=O` (stereo not given) [Phensuximide], for which the growth turned out to be 0.219 ± 0.015.

As for `C(=C\c1ccccc1)/CN1CCN(C(c2ccccc2)c2ccccc2)CC1` [Cinnarizine], the growth was 0.223 ± 0.019.

Molecule `COc1cc(OC)c(C(=O)CCCN2CCCC2)c(OC)c1` [Buflomedil hydrochloride] displayed a growth of 0.188 ± 0.01.
